Screening data: PubChem, several laboratories
Shown are actives, neighbours in structure and some others; about 3% of the full set was active somewhere.
FadD28 FP inh: M. tuberculosis FadD28 bisubstrate binding inhibition; AID 588549; inhibition, % at 12.5 µM; actives 0.22% (n = 360,000); FadD28 bisubstrate probe binding, fluorescence polarization; in the data active = inhibition above about 8.5%, passing the limit was not always enough
Mtb FBA inh: inhibitors of M. tuberculosis fructose-bisphosphate aldolase; P9WQA3; purified M. tuberculosis FBA, fluorescence read-out; inhibition, % at 1 µM; actives 2.3% (n = 360,000); in the data active = inhibition above about 27%;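 also: 0% = vehicle and 100% = reference inhibitor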
Rv3671c inh: inhibitors of M. tuberculosis serine protease Rv3671c; inhibition, % at 5.96 µM; actives 0.048% (n = 320,000); in the data active = inhibition above about 38%;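 also: extracellular domain of Rv3671c used as enzyme; 0% = enzyme with DMSO and 100% = no enzyme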
Target sequence (P9WHR9 whole entry, looked up, the tested form may be a part): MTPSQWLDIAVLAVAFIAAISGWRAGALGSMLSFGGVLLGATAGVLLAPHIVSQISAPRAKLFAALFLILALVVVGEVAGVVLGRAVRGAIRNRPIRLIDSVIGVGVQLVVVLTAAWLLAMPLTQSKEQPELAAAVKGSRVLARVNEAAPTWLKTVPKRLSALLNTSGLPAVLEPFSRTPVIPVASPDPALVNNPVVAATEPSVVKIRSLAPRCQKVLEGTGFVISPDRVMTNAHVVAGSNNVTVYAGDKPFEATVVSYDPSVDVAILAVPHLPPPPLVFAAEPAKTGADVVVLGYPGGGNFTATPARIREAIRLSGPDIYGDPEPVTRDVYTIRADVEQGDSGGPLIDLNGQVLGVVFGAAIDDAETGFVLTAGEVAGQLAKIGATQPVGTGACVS
Mtb BioA inh: blocks M. tuberculosis BioA enzyme activity | AID 602481 | actives 0.096% (n = 360,000) | purified M. tuberculosis BioA enzyme, plate reader | inhibition, % at 9.99 µM; in the data active = inhibition above about 40%
GDH-TPI counter: GDH-TPI coupled enzyme inhibition counter-screen; inhibition, % at 4.8 µM; actives 1.2% (n = 360,000); GDH-TPI coupled enzyme counterscreen, NADH absorbance; in the data active = inhibition above about 30%;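 also: 0% = DMSO wells and 100% = wells lacking the enzyme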
The depositor's hits bear a star; nt = not tested or not shown; + = active, no number.

SMILES | FadD28 FP inh | Mtb FBA inh | Rv3671c inh | Mtb BioA inh | GDH-TPI counter
O=S(=O)(Nc1nc(-c2sccc2Cl)cs1)c1cc(Cl)ccc1Cl | 24* | -8 | -8 | 15 | 15
CN(C)C(=O)c1cccc(-c2ccc([C@H]3[C@H]4CN(S(C)(=O)=O)CCCCN4[C@H]3CO)cc2)c1 | nt | nt | nt | -4 | nt
CCC1=CC(c2ccccc2)n2ncnc2N1 (stereo unspecified) | -4 | 35* | -13 | -2 | 12
O=C(N[C@H]1CC[C@@H](CCNC(=O)C2CCC2)O[C@@H]1CO)c1ccccn1 | nt | nt | nt | 1 | nt
COc1cccc(NC(=O)N[C@@H]2CC[C@@H](CC(=O)N3CCOCC3)O[C@H]2CO)c1 | nt | nt | nt | 4 | nt
COCCCn1c(C(=O)N2CCOCC2)cc2c(=O)n3ccccc3nc21 | 1 | + | 5 | 0 | 13
CC(Oc1ccc2cc(-c3ccccc3)c(=O)oc2c1)C(=O)NCC1CCC(C(=O)O)CC1 (stereo unspecified) | -1 | + | -5 | 3 | 36*
COCCOC(=O)N1C(=O)[C@@]2(c3cc(C#CCCO)ccc31)[C@H](C(N)=O)[C@H]1C(=O)O[C@H](c3ccccc3)[C@H](c3ccccc3)N1[C@@H]2c1ccccc1OCCO | nt | nt | nt | 0 | nt
C[C@H]1CCCCO[C@H](CN(C)Cc2ccc(C(F)(F)F)cc2)[C@@H](C)CN([C@@H](C)CO)C(=O)c2cc(N(C)C)ccc2O1 | nt | nt | nt | 2 | nt
CCCCNc1c(-c2cccc(SC3CCCCC3)c2)nc2ccc(Cl)cn12 | 0 | 2 | -1 | -2 | 7
Nc1nc(-c2cc(O)ccc2[N+](=O)[O-])cc(-c2ccccc2)c1[N+](=O)[O-] | -1 | 3 | nt | -2 | 33*
CN(C)c1nc(N)c([N+](=O)[O-])c(NCCO)n1 | -4 | -2 | -3 | -1 | 51*
CC[C@@]1(O)C(=O)OCc2c1cc1n(c2=O)Cc2cc3c(CN(C)C)c(O)ccc3nc2-1 | -1 | 8 | 6 | -114 | 34*
COc1ccc(C(=O)c2ccccc2)c(O)c1 | 0 | 1 | -5 | -2 | 9
Cn1c(=O)c2c(nc(N/N=C/c3ccncc3)n2Cc2ccccc2)n(C)c1=O | 2 | -1 | 4 | 7 | 59*
CCc1ccc(/C=N/NC(=O)c2cc(C)on2)s1 | 0 | -2 | -3 | nt | 32*
COCCNC(=O)c1c(N)n(CCCn2ccnc2)c2nc3ccccc3nc12 | -1 | 132* | -19 | -3 | 16
CCN(CC)c1ccc2nc3ccccc3[n+](CC)c2c1 | -1 | -3 | -2 | 7 | 14
COc1ccc(/C=C/C(=O)Nc2ccc3nc4n(c(=O)c3c2)CCCC4)cc1OC | 0 | 0 | -5 | nt | 36*
C[C@H](NC(=O)C[C@H]1C[C@H]2c3cc(NC(=O)CN(C)C)ccc3O[C@H]2[C@H](CO)O1)c1ccccc1 | nt | nt | nt | 0 | nt
COc1ccc(C(=O)CC(=O)c2ccccc2O)cc1 | -3 | 171* | 0 | 3 | 4
COc1ccc(-c2ccc3oc(-c4ccc(OC)cc4)c(C#CC4(O)CCCCC4)c3c2)cc1 | -5 | 14 | -37 | 0 | 44*
COCC#Cc1cnc2c(c1)C(=O)N([C@@H](C)CO)C[C@@H](C)[C@@H](CN(C)C(=O)C1CC1)O2 | nt | nt | nt | -1 | nt
CCc1ccc2c(CSc3nnnn3C)cc(=O)oc2c1 | 0 | 8 | -12 | 1 | 34*
Cc1ccccc1S(=O)(=O)c1c(C)cc(-c2ccccc2)[nH]c1=O | -2 | 76* | 0 | -2 | 19
SMILES | FadD28 FP inh | Mtb FBA inh | Rv3671c inh | Mtb BioA inh | GDH-TPI counter
COCC(=O)N1C[C@H](C)[C@@H](OC)CN(C)C(=O)c2cc(NC(=O)c3ccccc3)ccc2OC[C@H]1C | nt | nt | nt | -4 | nt
CCCCN(CC)CCCNC(=O)c1cn(CC(C)C)c(=O)c2c1c1ccccc1n2C | -2 | 20 | -7 | -1 | 7
CCc1cccc2c(C(=O)CN3C(=O)NC(C)(c4cccc5ccccc45)C3=O)c[nH]c12 (stereo unspecified) | 19* | -2 | -77 | nt | -2
CCOc1ccc(C2C(C#N)=C(N)SC(N)=C2C#N)cc1OC | nt | nt | -19 | nt | nt
C#CCSc1nnc(-c2c[nH]c3ccccc23)n1C | 1 | 4 | 4 | -4 | 12
Cc1c(NC(=O)c2ccc(=O)oc2)c(=O)n(-c2ccccc2)n1C | 0 | -1 | -3 | 12 | 33*
COc1ccc(CCn2c(=N)c(C(=O)NC3CCCC3)cc3c(=O)n4cccc(C)c4nc32)cc1 | 1 | 3 | -1 | -5 | 15
CCOC(=O)c1csc(NC(=O)c2cc3ccccc3o2)n1 | 0 | -1 | -37 | -2 | 43*
COc1ccc(-c2ccnc3nc(Sc4ncc(C(F)(F)F)cc4Cl)nn23)cc1 | -6 | + | -18 | -2 | 14
O=C(Nc1ccc2c(c1)[C@H]1C[C@@H](CC(=O)N3CCc4ccccc4C3)O[C@H](CO)[C@H]1O2)NC1CCCC1 | nt | nt | nt | 0 | nt
CC(=O)N1[C@@H]2c3ccc(-c4ccccc4)c(=O)n3C[C@H]1[C@H](CO)[C@H]2C(=O)NCC1CC1 | nt | nt | nt | -1 | nt
CCCNC(=O)[C@H]1[C@H](CO)[C@H]2Cn3c(ccc(-c4ccc(F)cc4)c3=O)[C@H]2N1CC | nt | nt | nt | 2 | nt
COc1cc(C2Nc3ccc4ccccc4c3C3=C2C(=O)CC(C)(C)C3)ccc1OCC(=O)O (stereo unspecified) | -3 | 121* | -4 | 8 | 2
CCc1cc(=O)oc2c3c(cc(OCC(=O)NCCN4CCOCC4)c12)OC(C)(C)CC3 | 1 | 176* | -9 | 4 | 15
Cc1noc(C)c1NC(=O)Nc1ccc2c(c1)CC(=O)N([C@H](C)CO)C[C@@H](C)[C@H](CN(C)S(=O)(=O)c1c(C)noc1C)O2 | nt | nt | nt | 1 | nt
Brc1ccc(N/N=C(/N=Nc2nn[nH]n2)c2ccccc2)cc1 | 13* | -8 | 17 | nt | 3
C[C@H](CO)N1C[C@H](C)[C@H](CN(C)CC2CCCCC2)Oc2ccc(NS(C)(=O)=O)cc2CC1=O | nt | nt | nt | 1 | nt
COc1ccc(C(O)c2ncc(-c3ccccc3OC)[nH]2)cc1F (stereo unspecified) | -5 | -3 | nt | 0 | 3
COc1ccc2c(C)c(CCC(=O)NCCCN3CCCC3=O)c(=O)oc2c1C | -1 | 116* | -8 | 0 | 22
COc1ccc(C(=O)N/C(=C\c2ccc([N+](=O)[O-])cc2)C(=O)NC(CCSC)C(=O)O)cc1 (stereo unspecified) | 1 | 0 | -9 | nt | 33*
Cc1ccc(S(=O)(=O)Nc2ccc3c(c2)C(=O)N([C@H](C)CO)C[C@@H](C)[C@@H](CN(C)S(=O)(=O)c2ccc(C)cc2)O3)cc1 | nt | nt | nt | 0 | nt
O=C(N/N=C/c1c(O)n(Cc2ccccc2)c(=O)c2ccccc12)c1cccnc1 | 11* | -16 | 2 | nt | 8
CN=c1scc(-c2ccc(F)cc2)n1/N=C/c1ccc(O)c(O)c1 | 37* | -1 | nt | nt | 10
O=C(O)c1ccc(/C=N/Nc2nc3ccccc3[nH]2)cc1 | 0 | 2 | 1 | 0 | 75*
COc1ccc(S(=O)(=O)N(C)C[C@@H]2Oc3ccc(NC(=O)CCCCCC(=O)Nc4ccccc4N)cc3CC(=O)N([C@H](C)CO)C[C@@H]2C)cc1 | nt | nt | nt | -3 | nt
COc1ccc(NC(=O)Nc2ccc3c(c2)C(=O)N([C@@H](C)CO)C[C@H](C)[C@H](CN(C)C(=O)Nc2ccccc2)O3)cc1 | nt | nt | nt | 4 | nt
Cc1cc(-c2nc3ccccc3[nH]2)ccc1N | -2 | 174* | 4 | 4 | 9
O=C(NC1CC1)c1cc2c(s1)-c1ccccc1OC2 | -1 | + | -3 | 2 | 23
C[C@H]1CN([C@@H](C)CO)S(=O)(=O)c2ccc(C#CC3CCCC3)cc2O[C@H]1CN(C)C(=O)C1CC1 | nt | nt | nt | 0 | nt
O=C(NN=Cc1ccc(OC(F)F)cc1)c1ccc(NS(=O)(=O)c2cccs2)cc1 | -4 | 0 | -18 | -2 | 33*
